Assay outcomes: PubChem, National Center for Advancing Translational Sciences (NCATS)
TGFb inhibitor: blocks TGF-b signaling; HepG2 CAGA-GFP TGF-b/SMAD3 reporter, GFP fluorescence, 18 h; TGF-beta stimulated, 500 pg/mL final; Potency, µM (top dose mostly 46.1 µM), for inactives: at the highest dose activity, negative = inhibition, hits mostly inhibitors; actives 1.2% (n = 410,000); further: potency means the concentration at half of the fitted maximal effect; on the % scale 0 is the no-effect control and ±100 the full control effect; nearly all actives have a fitted effect of over 65% in size
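Cell-based qHTS in HEPG2 carrying a CAGA-GFP Smad reporter; compounds added before 500 pg/mL final TGF-beta, 18 h incubation at 37 degrees C, GFP fluorescence quantified per cell by imaging cytometry.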
ATXN2 expr inh: reduces ATXN2 reporter expression in HEK-293 cells | Potency, µM (titrated, usually from 57 µM), for the others: at the top dose activity change, negative = inhibition, actives largely listed as inhibitors | actives 0.72% (n = 360,000) | HEK-293 ATXN2-luciferase reporter, luminescence, 24 h | AID 1745845; further: potency means the concentration at half of the fitted maximal effect; on the % scale 0 is the no-effect control and ±100 the full control effect; nearly all actives have a fitted effect of over 55% in size
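qHTS (up to 57 uM final) was run with 24 h compound exposure of reporter cells at 37 °C. Each well was multiplexed: SteadyGlo luminescence measured ATXN2-luciferase expression after a fluorogenic Gly-Phe-AFC viability readout (25 uM final).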
HepG2 viability: counter-screen for TGF-b inhibitors: cytotoxicity in HepG2 cells; actives 0.76% (n = 410,000); HepG2 CAGA-GFP viability, ATP luminescence, 18 h; Potency, µM (highest dose often 46.1 µM), for the others: at the top dose activity change, negative = cytotoxicity, most hits filed as cytotoxic; further: potency means the concentration at half of the fitted maximal effect
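CellTiter-Glo luminescence gave cytotoxicity after 18 hours at 37 degrees C. The cells were HepG2 CAGA-GFP in 1% FBS DMEM, stimulated with 500 pg/mL TGF-beta after compound addition. %Activity was normalised to no-cell wells (complete cell-killing) and DMSO (no toxicity), and curves were fitted and classified.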
DRD3 agonist: activates the human D3 dopamine receptor; actives 0.58% (n = 410,000); D3R DiscoveRx beta-arrestin cells, luminescence, 90 min; P35462; max activation, %; AID 652048; in the data active means max activation above about 30%; further: 0% is about no effect
Target sequence (P35462 whole entry, looked up): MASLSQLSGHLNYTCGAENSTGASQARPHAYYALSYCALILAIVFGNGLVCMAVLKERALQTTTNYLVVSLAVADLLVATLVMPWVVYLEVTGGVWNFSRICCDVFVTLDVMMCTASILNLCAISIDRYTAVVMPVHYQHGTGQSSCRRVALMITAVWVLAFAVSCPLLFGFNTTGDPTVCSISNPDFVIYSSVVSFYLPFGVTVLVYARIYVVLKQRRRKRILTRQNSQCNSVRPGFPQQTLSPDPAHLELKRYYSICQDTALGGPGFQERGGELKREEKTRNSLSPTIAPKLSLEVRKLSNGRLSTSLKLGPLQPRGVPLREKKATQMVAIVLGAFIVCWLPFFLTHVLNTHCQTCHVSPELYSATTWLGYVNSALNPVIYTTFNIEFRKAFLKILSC
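Agonist-mode cell screen: cells plated at 1500/well and incubated overnight at 37 °C, then exposed to library compounds for 90 min at 37 °C. Detection reagent was added for 30–60 min at room temperature, and luminescence was read.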
D3 antag: blocks the human D3 dopamine receptor; P35462; actives 2.5% (n = 360,000); max response, negative = inhibition, %; D3R cells, DiscoveRx beta-arrestin luminescence, antagonist mode; hits give low values; in the data active means max response below about -50%; inconclusive means no clear call, values can overlap the other calls; further: on the % scale 0 is the no-effect control and ±100 the full control effect
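Cells plated overnight at 1500 cells/well, then exposed to library compounds with dopamine controls for 90 minutes at 37 degrees C. DiscoveRx reagent added for 30–60 minutes at room temperature; luminescence read, quantitative HTS format.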
S2 tox: cell viability loss in ATXN counter-screen; AID 651635; Potency, µM (series often up to 56.7 µM), usual class: cytotoxic; S2 cells (HEK-293 line with an ATXN2-luciferase reporter) viability, CellTiter-Fluor protease fluorescence, 24 h; actives 0.49% (n = 400,000); further: potency means the concentration at half of the fitted maximal effect; nearly all actives have a fitted effect of over 40% in size
* = called active by the depositor; i = inactive; ? = inconclusive; . = not tested or not shown. The list is not random: actives were taken first. Their share in the collection is about 4.8%. Unless noted, the call rests on the fitted dose curve; in most records, active means well fitted curve in the direction sought with a large enough effect; inconclusive means small, poorly fitted or top-dose-only effect, or another doubt; inactive means no such curve, though single readings can be large; an effect the other way counts as inactive or inconclusive.

SMILES | TGFb inhibitor | ATXN2 expr inh | HepG2 viability | DRD3 agonist | D3 antag | S2 tox
O=C(CN1C(=O)c2ccccc2S1(=O)=O)c1ccc2c(c1)OCCCO2 | ? | 0.28µM* | -15% | 10 | 9 | i
COc1ccc(NC(=O)CN(C)C(=O)/C=C/c2cn(-c3ccccc3)nc2-c2ccc(C)cc2)cc1 | -13% | -14% | 0% | -2 | -55* | ?
COc1ccc(C2C(C(=O)c3cccs3)=C(O)C(=O)N2c2nnc(C)s2)cc1OC (configuration not stated) | -1% | -7% | 10% | 2 | -10 | i
CCN(CC)c1ccc(NC2=C(Cl)C(=O)c3ccccc3C2=O)cc1 | ? | 20µM* | -50% | -28 | -82* | 10µM*
CSc1ccc(N2CCN(CCCNC(=O)Nc3ccccc3F)CC2)cc1 | 2% | -14% | 2% | 31* | ? | i
COc1cc(Nc2nc(SCc3ccccc3Cl)nc3ccccc23)cc(OC)c1 | 11µM* | . | -39% | 5 | . | .
CCOc1cccc(OCCOCCN2CCCC2)c1 | 16% | -7% | 0% | -17 | ? | i
COc1cccc(CNC(=O)c2c(OC)cc(=O)n3c2CCN(C(=O)c2csc(C)n2)CC3)c1 | . | . | . | . | . | i
Cc1ccc(/C=C/C(=O)c2c(C)cc(C)[nH]c2=O)cc1 | -4% | ? | -48% | -10 | -10 | ?
C=CC[C@@H](CC(=O)N(CCO)Cc1ccccc1)C(=O)N[C@H](COC(=O)[C@@H](CC=C)Cc1ccc(F)cc1)c1ccccc1 | ? | ? | -26% | -1 | -17 | 22µM*
Cc1cccc(N2CCN(C(c3ccccc3)c3nnc(-c4ccccc4Cl)o3)CC2)c1C (configuration not stated) | -6% | 4% | -16% | 3 | . | i
Cc1ccc(/C=[N+](\[O-])c2ccc(N(C)C)cc2)c2nsnc12 | 7.9µM* | ? | 14µM* | -6 | ? | ?
O=C(NCC(c1ccco1)N1CCN(c2ccccc2)CC1)C(=O)NC1CCCC1 (configuration not stated) | 1% | 0% | 2% | 9 | 18 | i
O=c1c2ccccc2sc2ccc(NCCCN3CCOCC3)cc12 | -2% | 4% | -63% | -12 | 0 | i
COc1ccc(C(=S)Nc2ccc(C)cc2)cc1 | 7% | 16% | 5% | -11 | -67* | i
COc1cc(OC)cc(-c2nc3ccccc3c(=O)n2OC(=O)c2ccc(C)c(C)c2)c1 | ? | . | -28% | 30* | 109 | i
S=C(NCc1ccccc1)C(=S)NCc1ccccc1 | -5% | 14% | -11% | 3 | -18 | ?
O=C(CSc1ncccn1)N1CCCCCC1 | 12% | 5% | -1% | 8 | 27 | i
Cc1c(NC(=O)CSc2nc3ccccc3[nH]2)c(=O)n(-c2ccccc2)n1C | -2% | 1% | -3% | 7 | -78* | i
COc1cccc(NC(=O)C2(C)CCCN2C(=O)C(C)C)c1OC (configuration not stated) | 7% | 1% | -18% | 75* | 7 | i
Clc1ccccc1CNc1ncnc2c1c(-c1ccccc1)cn2-c1ccccc1 | 1% | . | -14% | 5 | . | .
CO[C@H]1C=CO[C@@]2(C)Oc3c(C)c(O)c4c(O)c(c5c(nc6cc(C)ccn65)c4c3C2=O)NC(=O)/C(C)=C\C=C[C@H](C)[C@H](O)[C@@H](C)[C@@H](O)[C@@H](C)[C@H](OC(C)=O)[C@@H]1C | . | . | . | -12 | . | .
Cc1cccc(C)c1NC(=O)N1CCC(c2nc3ccccc3o2)CC1 | -13% | -11% | -21% | 1 | -75* | i
CCOc1ccc(Nc2c(S(=O)(=O)c3ccccc3)cnc3ccc(CC)cc23)cc1 | 11µM* | ? | -27% | -17 | . | ?
Cc1ccc(-c2nc3ccc(Cl)cn3c2CC(C)(C)C)cc1 | -6% | ? | -21% | -11 | ? | i
SMILES | TGFb inhibitor | ATXN2 expr inh | HepG2 viability | DRD3 agonist | D3 antag | S2 tox
Cc1c(NC(=O)CSc2nc3ccc(Cl)cc3[nH]2)c(=O)n(-c2ccccc2)n1C | 9% | -2% | -1% | 6 | 18 | ?
COc1ccccc1N1CCN(C(c2ccccc2)c2nnnn2Cc2ccccc2)CC1 (configuration not stated) | -17% | . | -33% | . | . | .
Cc1ccc(C(=O)NCC(c2cccs2)S(=O)(=O)c2cccs2)cc1 (configuration not stated) | ? | ? | -24% | -5 | . | 20µM*
OC(COc1ccc(CNCc2cccnc2)cc1)CN1CCc2ccccc2C1 (configuration not stated) | -6% | . | -44% | 4 | -103* | ?
CN(C)S(=O)(=O)c1ccc(Cl)c(C(=O)Nc2nc3ccccc3[nH]2)c1 | -16% | 15% | -11% | -2 | 1 | i
N#CCCOC1(C#CCN2CCCC2)CCCCC1 | -10% | . | -5% | 22 | -88* | i
CCCCS/C(=C(/C#N)C(N)=O)c1cc2c([nH]1)CCCC2 | 0% | -26% | -13% | -7 | -74* | ?
O=C(NCCS(=O)(=O)N1CCN(c2ccc(F)cc2)CC1)c1cccc(C(F)(F)F)c1 | -11% | . | -12% | 6 | . | .
COc1ccc(CN(C)CC(=O)Nc2sc3c(c2C#N)CCC3)cc1OC | -28% | -10% | -18% | 37* | 24 | i
COC(=O)c1c(SC)nc2ccccc2c1OCc1ccc(Br)cc1 | -7% | 3% | -2% | 11 | . | i
CCc1ccccc1OCC(=O)OCC(=O)Nc1cc(C)on1 | 10% | -3% | 3.2µM* | -2 | -19 | i
Cc1ccc(S(=O)(=O)N2CCN(C3CC4CCC3C4)CC2)cc1 (configuration not stated) | 3% | 5% | -10% | -23 | -61* | i
COc1ccc(OC)c(CCNC(=O)c2cc3c(=O)oc4ccc(C)cc4c3s2)c1 | -14% | -10% | 0% | 3 | . | i
CCC(=O)N1CCc2cc(CNS(=O)(=O)c3cc(Cl)ccc3OC)ccc21 | -7% | . | 0% | -1 | . | .
Cc1cccc(NC(=O)CN2C(=O)C3(SCC(=O)N3c3ccccc3)c3ccccc32)c1 (configuration not stated) | ? | -9% | -15% | -9 | . | i
CC(C)(C)n1nnnc1C(CCc1ccccc1)N1CCN(C/C=C/c2ccccc2)CC1 (configuration not stated) | ? | -28% | -8% | -5 | -91* | ?
CCCCOC(=O)c1ccc(NC(=S)NC(=O)c2c(Cl)cnn2CC)cc1 | 0% | -9% | -42% | -1 | -11 | i
Cc1ccc(CNC(=O)C(=O)NCC(c2ccc3c(c2)OCO3)N2CCOCC2)cc1 (configuration not stated) | 0% | . | 2% | -1 | . | .
